# Data: PubChem BioAssay (NCATS)
# Results filed as inconclusive are left out. Unmarked numbers belong to inactive results. Calls of active or inactive are those of the source. Calls come from the whole dose curve; as a rule, active = well fitted activation curve with a large enough effect; inconclusive = small, poorly fitted or top-dose-only effect; inactive = no such curve, though single readings can be large or run the other way.
# Molecular target: Cellular tumor antigen p53 (Homo sapiens) (UniProt P04637)
# Assay: Primary qHTS for small molecule compounds that upregulate eGFP-tagged delta133p53alpha (in N-terminal) cells. (AID 2060322); note: nearly all actives have a fitted effect of over 75% in size;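 for activation: series mostly up to about 56 µM; 0% = DMSO vehicle and 100% = reference activator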
# Conditions: NCI-H358 eGFP-delta133p53alpha fluorescence, 24 h; activation: stronger effect = higher value
# In short: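 NCI-H358 cells pre-induced 24 h with 10 ng/ml doxycycline to express N-terminal eGFP-delta133p53alpha, then dosed 24 h at 37C without doxycycline; fixed, Hoechst-stained, GFP intensity by laser scanning cytometry, normalized to DMSO (0%) and 57.5 uM 5-azacytidine (100%).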
# Potency is the fitted concentration of half-maximal effect.
# Chain of Cellular tumor antigen p53 (Homo sapiens) (P04637 whole entry, looked up): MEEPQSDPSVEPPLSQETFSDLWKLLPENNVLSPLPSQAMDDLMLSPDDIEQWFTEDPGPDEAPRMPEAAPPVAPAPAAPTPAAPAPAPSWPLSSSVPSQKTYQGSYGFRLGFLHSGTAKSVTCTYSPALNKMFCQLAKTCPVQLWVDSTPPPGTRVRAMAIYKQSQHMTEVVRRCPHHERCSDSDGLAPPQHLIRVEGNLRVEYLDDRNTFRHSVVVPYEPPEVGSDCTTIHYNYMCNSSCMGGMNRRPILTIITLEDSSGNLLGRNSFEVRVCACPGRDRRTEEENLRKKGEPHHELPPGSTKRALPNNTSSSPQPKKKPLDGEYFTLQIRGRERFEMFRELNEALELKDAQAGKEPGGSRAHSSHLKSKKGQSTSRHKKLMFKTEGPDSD
Compound,activation [%],Potency
N#Cc1cc(NC(=O)C(=O)O)c(Cl)c(NC(=O)C(=O)O)c1,0.565,
Cc1c(C(=O)O)c(O)cc2c1C(=O)c1c(O)c([C@@H]3O[C@H](CO)[C@@H](O)[C@H](O)[C@H]3O)c(O)c(O)c1C2=O,-4.18,
N[C@@H](Cc1cc(I)c(Oc2ccc(O)c(I)c2)c(I)c1)C(=O)O,-7.64,
O=C1c2ccccc2C(=O)C1c1ccccc1,-12.6,
CCOC(=O)NNc1nncc2ccccc12,20.1,
OC[C@@H](O)[C@@H](O)[C@H](O)[C@H](O)CO,-9.21,
CC(=O)NS(=O)(=O)c1ccc(N)cc1,-1.67,
CN1C(=O)CC(C)(c2ccccc2)C1=O (stereo not drawn),23.4,
CC(C)(C)C(=O)OCOC(=O)[C@@H]1N2C(=O)[C@@H](NC(=O)[C@H](N)c3ccccc3)[C@H]2SC1(C)C,7.53,
C=CC[C@@H]1C=C(C)C[C@H](C)C[C@H](OC)[C@H]2O[C@@](O)(C(=O)C(=O)N3CCCC[C@H]3C(=O)O[C@H](C(C)=C[C@@H]3CC[C@H](O)[C@H](OC)C3)[C@@H](C)[C@@H](O)CC1=O)[C@@H](C)C[C@@H]2OC,23.1,
CC1(c2ccccc2)OC(C(=O)O)=CC1=O (stereo not drawn),26.8,
C[C@@]12C[C@@]3(O)O[C@@H](O1)[C@]1(COC(=O)c4ccccc4)[C@@H]3C[C@@]12O[C@@H]1O[C@H](CO)[C@@H](O)[C@H](O)[C@@H]1O,35.7,
COC(=O)[C@]12CCC(C)(C)C[C@@H]1[C@@H]1C(=O)C=C3[C@@]4(C)C=C(C#N)C(=O)C(C)(C)[C@@H]4CC[C@@]3(C)[C@]1(C)CC2,,10.9 µM (active)
COc1c(C)c2c(c(O)c1CC=C(C)CCC(=O)O)C(=O)OC2,-14.1,
NS(=O)(=O)c1ccc(N2CCCCS2(=O)=O)cc1,7.34,
COc1cc(C=CC(=O)CC(=O)C=Cc2ccc(O)c(OC)c2)ccc1O,,39.5 µM (active)
O=C(C=Cc1ccc(O)cc1)c1ccc(O)cc1O,-12.8,
CN(C)CC/C=C1\c2ccccc2Sc2ccc(Cl)cc21,0,
O=C(O)Cc1sc(-c2ccccc2)nc1-c1ccc(Cl)cc1,-17.6,
N=C1SC(=Cc2ccc(-c3ccc4c(c3)C(=O)NC4=O)o2)C(=O)N1c1ccc(Br)cc1,54.1,
CNC(=O)[C@H](CC1=CN=C2C=CCC=C12)NC(=O)[C@@H](CC(=O)NO)CC(C)C,3.1,
COCCOCC(OC)OC,-6.69,
O=C(Cn1ccnc1[N+](=O)[O-])NCCO,-9.21,
CC1CC(OC(=O)c2ccccc2O)CC(C)(C)C1 (stereo not drawn),-0.565,
COc1ccc(OC)c(C(O)CNC(=O)CN)c1 (stereo not drawn),8.47,
NC(=O)N[C@@H](CCC(=O)O)C(=O)O,-5.02,
C[N+](C)(C)CC[N+]1(C)Cc2c(Cl)c(Cl)c(Cl)c(Cl)c2C1,-1.69,
NC(=O)NC(=O)Cc1ccccc1,-10,
